SARS 3CLpro inh: SARS-CoV 3CLpro protease inhibition; inhibition, % at 6 µM; AID 1706; 290,000 compounds, 0.14% hits; P0C6X7; recombinant SARS-CoV 3CLpro, quenched FRET peptide cleavage; in the data active = inhibition above about 12%
CCHF vOTU inh-1: blocks the CCHF virus ovarian tumor domain protease | CCHFV vOTU protease, Pep-AMC fluorescence | inhibition, % at 11.5 µM | 370,000 compounds, 0.55% hits | AID 651958; also: 0% = vehicle wells with enzyme and 100% = no enzyme wells
PrPC TRFRET: reduces human prion protein on the cell surface; P04156; cell surface PrPC, TR-FRET read-out; inhibition, % at 13.8 µM; 370,000 compounds, 0.43% hits; in the data active = inhibition above about 24%; also: 0% = median of the test wells and 100% = reference compound wells
PrP UTR inh: suppresses PrP 5' UTR mRNA reporter expression; 340,000 compounds, 0.35% hits; inhibition, % (test concentration not listed); AID 488862; cell-based PrP 5' UTR mRNA reporter, plate reader; in the data active = inhibition above about 52%; also: 0 = median of the neutral control wells
CCHF vOTU inh-2: confirmation of CCHF virus vOTU protease inhibitors; shares compounds with CCHF vOTU inh-1; Recombinant CCHFV vOTU, Pep-AMC fluorescence; inhibition, % at 11.5 µM; 1,900 compounds, 17% hits
* = called active by the depositor. This is a sample that favours compounds with a hit; in the whole collection about 1.3% have one here. Rule as the data show it, unless noted: active = inhibition above about 30%; inactive = the rest.

How did Cc1nn(C)c(C(=O)N/N=C/c2ccccc2)c1[N+](=O)[O-] do in these assays?
SARS 3CLpro inh: 5; CCHF vOTU inh-1: 31*; PrPC TRFRET: 0; PrP UTR inh: -15; CCHF vOTU inh-2: -13

What do the screens show for `CC(=O)N(C)C1=C(O)c2ccccc2C(=O)C1=O`?
SARS 3CLpro inh: 4; CCHF vOTU inh-1: 10; PrPC TRFRET: -29; PrP UTR inh: -14

Results for COC(=O)c1nc(-c2ccc3c(n2)C(=O)C(N)=C(OC)C3=O)c(N)c(-c2ccc(OC)c(OC)c2O)c1C ?
SARS 3CLpro inh: -2; CCHF vOTU inh-1: 37*; PrPC TRFRET: -1; PrP UTR inh: 48; CCHF vOTU inh-2: 106*

What do the screens show for `Cc1ccc(S(=O)(=O)NC2=C(N3CCN(Cc4ccccc4)CC3)C(=O)c3ccccc3C2=O)cc1`?
SARS 3CLpro inh: -4; CCHF vOTU inh-1: 6; PrPC TRFRET: -27; PrP UTR inh: -39

Results for O=C(COc1ccccc1Cl)NCC(c1cccs1)N1CCOCC1 (stereo unspecified) ?
CCHF vOTU inh-1: 4; PrPC TRFRET: 2; PrP UTR inh: -33

Results for O=C(O)c1ccc(NC2=C/C(=N/S(=O)(=O)c3cccs3)c3ccccc3C2=O)cc1 ?
CCHF vOTU inh-1: 110*; PrPC TRFRET: -27; CCHF vOTU inh-2: 105*

Results for O=C(N/N=C\C=C\c1ccc2c(c1)OCO2)C1COc2ccccc2O1 (stereo unspecified) ?
SARS 3CLpro inh: -1; CCHF vOTU inh-1: 6; PrPC TRFRET: -7; PrP UTR inh: -30

Results for Fc1cccc(NC(=S)N2CCCCC2)c1 ?
SARS 3CLpro inh: 2; CCHF vOTU inh-1: 2; PrPC TRFRET: 2; PrP UTR inh: -29

What do the screens show for `Cc1ccc(Nc2nnc(SC(C)C(=O)NCC3CCCO3)s2)cc1C` (stereo unspecified)?
CCHF vOTU inh-1: 3; PrPC TRFRET: 12; PrP UTR inh: -11

Results for CN(C)c1ccc(C=Nc2ccc(N(C)C)cc2)cc1 ?
SARS 3CLpro inh: 0; CCHF vOTU inh-1: 68*; PrPC TRFRET: -19; PrP UTR inh: -63; CCHF vOTU inh-2: 4

Results for CC1=C(C(=O)N2CCOCC2)CC(CC(=O)NCCCCc2ccccc2)C(=O)N1Cc1ccc(C(C)(C)C)cc1 (stereo unspecified) ?
CCHF vOTU inh-1: 32*; PrPC TRFRET: 0; CCHF vOTU inh-2: 1

How did Cc1ccc(C2CC(=O)N3CN(c4ccc(Br)cc4)CSC3=C2C#N)o1 (stereo unspecified) do in these assays?
SARS 3CLpro inh: 6; CCHF vOTU inh-1: 30*; PrPC TRFRET: 3; PrP UTR inh: -28; CCHF vOTU inh-2: -1

Results for N#CC(C#N)=Cc1ccc(N2CCOCC2)cc1 ?
SARS 3CLpro inh: 2; CCHF vOTU inh-1: 30*; PrPC TRFRET: 4; PrP UTR inh: -18; CCHF vOTU inh-2: -8

Results for COc1ccc(C(O)c2nccc3cc(OC)c(OC)cc23)cc1OC (stereo unspecified) ?
SARS 3CLpro inh: 2; CCHF vOTU inh-1: 90*; PrPC TRFRET: 10; PrP UTR inh: -5; CCHF vOTU inh-2: -10

Results for COc1ccc(OC)c(NC(=O)C2(C)CCN2Cc2ccccc2OC(F)F)c1 (stereo unspecified) ?
CCHF vOTU inh-1: 9; PrPC TRFRET: 1

What do the screens show for `O=C(Cn1ccccc1=S)c1ccc(Cl)c(Cl)c1`?
CCHF vOTU inh-1: -9; PrPC TRFRET: -3

How did CCN(CC)CCCNc1oc(/C=C/c2ccccc2)nc1C#N do in these assays?
SARS 3CLpro inh: 3; CCHF vOTU inh-1: -340; PrPC TRFRET: -3

What do the screens show for `O=C(c1cncc(Br)c1)N1CCN(S(=O)(=O)c2ccccc2)CC1`?
SARS 3CLpro inh: 3; CCHF vOTU inh-1: -7; PrPC TRFRET: 6; PrP UTR inh: -14

How did COCCNC(=O)c1cccc(S(=O)(=O)N2CC3(C)CC2CC(C)(C)C3)c1 (stereo unspecified) do in these assays?
CCHF vOTU inh-1: 33*; PrPC TRFRET: 1; PrP UTR inh: -11; CCHF vOTU inh-2: -13

Results for Cc1ccc(S(=O)(=O)N2CCN(CC(O)c3ccccc3)CC2)cc1 (stereo unspecified) ?
SARS 3CLpro inh: 3; CCHF vOTU inh-1: -5; PrPC TRFRET: 8; PrP UTR inh: -7

Results for Cc1cc(NC(=O)c2cncc(Br)c2)ccc1NC(=O)c1cc2ccccc2o1 ?
SARS 3CLpro inh: 0; CCHF vOTU inh-1: 7; PrPC TRFRET: -7; PrP UTR inh: 8

How did COc1ccccc1N(C(C)=O)C1=C(Cl)C(=O)c2ccccc2C1=O do in these assays?
CCHF vOTU inh-1: 91*; PrPC TRFRET: 6; CCHF vOTU inh-2: 83*

What do the screens show for `CCc1c(-c2cccc(F)c2)ncn1CCc1ccccc1OC`?
CCHF vOTU inh-1: 30*; PrPC TRFRET: 3; CCHF vOTU inh-2: -4

What do the screens show for `Cc1nccn1CC(O)COc1ccc([N+](=O)[O-])cc1` (stereo unspecified)?
SARS 3CLpro inh: -2; CCHF vOTU inh-1: 10; PrPC TRFRET: -17; PrP UTR inh: -7

What do the screens show for `CC(=O)c1cccc(N(CC(=O)NC2CCCC2)C(=O)CNC(=O)c2cccs2)c1`?
SARS 3CLpro inh: 1; CCHF vOTU inh-1: 36*; PrPC TRFRET: 5; PrP UTR inh: -16; CCHF vOTU inh-2: -18

How did O=C(NC1=C(Nc2ccc(F)cc2)C(=O)c2ccccc2C1=O)c1ccc(Cl)cc1 do in these assays?
SARS 3CLpro inh: 7; CCHF vOTU inh-1: 35*; PrPC TRFRET: -9; PrP UTR inh: -28; CCHF vOTU inh-2: 58*

Results for COc1ccc(O)c(C(c2c(C)[nH][nH]c2=O)c2c(C)[nH][nH]c2=O)c1 ?
SARS 3CLpro inh: 5; CCHF vOTU inh-1: 84*; PrPC TRFRET: -8; PrP UTR inh: -19; CCHF vOTU inh-2: -15

What do the screens show for `CC(=O)SC1CC2=CC(=O)CCC2(C)C2CCC3(C)C(CCC34CCC(=O)O4)C12` (stereo unspecified)?
SARS 3CLpro inh: -1; CCHF vOTU inh-1: 10; PrPC TRFRET: -10; PrP UTR inh: -11

What do the screens show for `CC(C)N(C(=O)Nc1ccc2nsnc2c1)C(C)C`?
SARS 3CLpro inh: 4; CCHF vOTU inh-1: 98*; PrPC TRFRET: -6; CCHF vOTU inh-2: 67*

Results for CCCCOc1ccc(-n2nc(C)cc2C)nn1 ?
SARS 3CLpro inh: 3; CCHF vOTU inh-1: 1; PrPC TRFRET: -1; PrP UTR inh: -56

Results for O=C(O)Cn1c2c(c3ccccc31)CCCC2 ?
SARS 3CLpro inh: 5; CCHF vOTU inh-1: 30*; PrPC TRFRET: 7; PrP UTR inh: -14; CCHF vOTU inh-2: -17

How did Cc1cccc(C)c1Nc1nnc(SCC(=O)Nc2ncc(C(F)(F)F)cc2Cl)s1 do in these assays?
SARS 3CLpro inh: 6; CCHF vOTU inh-1: -2; PrPC TRFRET: 0; PrP UTR inh: -9

Results for COc1ccc(S[C@@H](CCN2CC[C@H](NC(=O)OCc3ccccc3)CCC2=O)c2ccccc2)cc1 ?
CCHF vOTU inh-1: 36*; PrPC TRFRET: 3; PrP UTR inh: -17; CCHF vOTU inh-2: 2

What do the screens show for `COc1cc(C=C2C(=O)C=CC2=O)ccc1O`?
CCHF vOTU inh-1: 41*; PrPC TRFRET: 0; CCHF vOTU inh-2: -11

Screening results (PubChem)
